# Test results from the supplement of paper PMC3334620.
# Whole data set: some 33,000 sequences, median “E-score (-0.5 to 0.5)” near -0.054, cut for the highest 2% near 0.35. What follows is part of a selection rich in the highest values, with near analogues and random picks from the rest.
# Target: T1, Stb5 (UniProt P38699)
# T1 sequence: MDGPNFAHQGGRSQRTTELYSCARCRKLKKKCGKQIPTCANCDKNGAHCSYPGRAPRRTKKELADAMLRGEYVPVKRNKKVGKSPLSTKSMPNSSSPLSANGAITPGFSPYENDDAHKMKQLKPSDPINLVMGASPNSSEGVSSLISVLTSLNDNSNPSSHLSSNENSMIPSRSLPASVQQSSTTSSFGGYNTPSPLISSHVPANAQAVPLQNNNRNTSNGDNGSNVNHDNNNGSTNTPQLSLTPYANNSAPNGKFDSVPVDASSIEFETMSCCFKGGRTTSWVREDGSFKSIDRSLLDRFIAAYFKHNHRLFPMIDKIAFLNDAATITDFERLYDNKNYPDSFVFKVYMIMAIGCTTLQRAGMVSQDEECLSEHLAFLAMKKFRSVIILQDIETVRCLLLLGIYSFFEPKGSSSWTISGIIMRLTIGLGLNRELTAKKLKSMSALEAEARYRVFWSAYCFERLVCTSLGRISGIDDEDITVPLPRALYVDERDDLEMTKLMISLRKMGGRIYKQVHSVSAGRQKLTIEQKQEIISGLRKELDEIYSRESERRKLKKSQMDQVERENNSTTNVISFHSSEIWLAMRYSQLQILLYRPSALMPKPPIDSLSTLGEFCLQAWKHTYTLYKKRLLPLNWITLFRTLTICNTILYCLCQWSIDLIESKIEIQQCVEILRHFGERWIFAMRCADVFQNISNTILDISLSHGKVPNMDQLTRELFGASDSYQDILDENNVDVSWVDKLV
# Experiment: PBM E-score (8-mer binding enrichment) (E-score (-0.5 to 0.5)); higher = stronger / more preferred TF binding
# Settings: protein concentration: 200 nM; construct: GST-full length
# Experimental: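 Universal 'all 10-mer' protein binding microarrays (Agilent AMADID 015681) probed with GST-tagged S. cerevisiae TFs (full-length or DBD) made by in vitro transcription/translation (PURExpress), about 100-200 nM. Bound TF was detected with fluorescent anti-GST. Each ungapped 8-mer (which stands for itself and its reverse complement) is scored by the PBM enrichment score (E-score), a modified Wilcoxon-Mann-Whitney statistic from -0.5 to +0.5, computed with the Universal PBM Analysis Suite. Scale: above 0.35 generally sequence-specific binding.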
row,Sequence,PBM E-score
1,ATAACGCC,0.359
2,GTTAGAAC,0.0768
3,TGGACACA,-0.0717
4,ACCGGACC,0.354
5,CCGGTGAC,0.292
6,GGCCCCGA,0.23
7,TATCCCGA,0.18
8,AACCGCGC,0.273
9,CCCGGTGA,0.261
10,AAGAATAA,0.0987
11,GCCGCTAA,0.296
12,GGGATGTA,-0.0169
13,AAATGCCG,0.435
14,AGTTCCGA,0.374
15,TGTCTTAA,0.00631
16,ATGACCGC,0.381
17,CACCACCG,0.21
18,GCTCCGCA,0.173
19,GCGGTGAA,0.345
20,ACGGGCCG,0.194
21,GCTGCTAA,0.122
22,CGGACCTA,0.466

row,Sequence,PBM E-score
1,CACCGGTA,0.408
2,AATCCGGG,0.233
3,CGCTTACG,0.123
4,CGGATCCG,0.124
5,AAAGACCC,0.0704
6,CTTTAGCA,0.133
7,CCCATGAA,-0.0849
8,CAATACCG,0.332
9,GTAAGATA,0.0697
10,CAATTCGC,0.0656
11,GGGGTATA,0.26
12,ACGCTACG,-0.187
13,AGCTATTC,-0.0735
14,CGCCCCGC,0.325
15,AGCCCGCC,0.359
16,GGGCCATA,0.0906
17,AGACCAGC,-0.285
18,AGCCCGAT,0.328
19,GTCGGTGA,0.374
20,CTCGCCGC,0.0978
21,CCTGACCA,-0.291
22,AAATTGAC,0.0873

row,Sequence,PBM E-score
1,CGGCCCTA,0.426
2,TGTGATAA,-0.171
3,AACGGTGC,0.332
4,ACGGGCAC,0.105
5,ACGACGGA,0.227
6,CGGTCTCA,0.376
7,GGCCGCTA,0.299
8,ACGGCGAG,0.043
9,CGGCATCA,0.387
10,CGGAGTCA,0.391
11,CAAGTCCG,0.356
12,TAATAAGA,0.0281
13,GCTGACCA,-0.169
14,GTGGGTTA,-0.0789
15,AATTCCCG,0.363
16,AACGGAGC,0.242
17,CGAAGTTC,-0.147
18,ACACCGGT,0.421
19,AATGCCCT,-0.168
20,CGCGGTTC,0.205
21,CAAGCGGA,0.223
22,TGGCTTAA,-0.044

row,Sequence,PBM E-score
1,CCACCGCA,0.245
2,GCCTAGTA,-0.0419
3,ATACCCCA,-0.0468
4,CGGACATC,0.256
5,GTACCGAA,0.145
6,AACTCATC,-0.116
7,GTAAGCCA,-0.243
8,TGCGGTAA,0.278
9,GAGTTTAC,0.115
10,CGGCCGGC,0.284
11,ATGTCCGA,0.412
12,GGTTGGAC,-0.0385
13,AAAGCCGT,0.324
14,CAGGCCGA,0.153
15,CAAACGCC,0.243
16,GCAGAGTA,-0.202
17,CCTATAAG,-0.0382
18,ATTGGAAA,-0.0189
19,GGACGGAC,0.359
20,AATATGCT,0.00961
